The results in this text go back to the supplement of paper PMC6607015.

Each structure is given as a SMILES string. Where a name gives a salt, the structure may show the parent alone.

This assay deals with A431. As to the kind of experiment: LBPA endosome anti-LBPA integrated intensity (sum per cell), Z-score; higher = more LBPA staining. To be noted: compound concentration in added solution (µM; 5 µl added to 20 µl cells): 10; 18 h. In outline:
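Four 20× images per well were taken of HeLa MZ or A431 cells that had been seeded at 3,500 per well in 20 µl onto 5 µl of 10 µM compound solution in duplicate 384-well imaging plates. Before imaging, cells were incubated 18 h, fixed in 4% PFA and stained with 6C4 anti-LBPA antibody, filipin, propidium iodide and CellTracker green. Values are Z-scores normalised in AcuityXpress from MetaXpress-derived per-cell integrated LBPA or filipin intensity, either whole-cell or within LBPA endosomes.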
As to `C=C1C[C@@H]2[C@H](CC[C@]3(C)C(=O)CC[C@@H]23)[C@@]2(C)C=CC(=O)C=C12` [Exemestane], the “LBPA endosome anti-LBPA integrated intensity (z-score)” value is -0.59. Turning to `CC[N+]1(C)CCCC(OC(=O)C(O)(c2ccccc2)c2ccccc2)C1` (stereo not given) [Pipenzolate bromide], the “LBPA endosome anti-LBPA integrated intensity (z-score)” value is -0.28. The result for `C=CCC1(CC(C)C)C(=O)NC(=O)NC1=O` [Butalbital] reads -0.477; that for `CCCC(C)C1(CC)C(=O)NC(=O)NC1=O` (stereo not given) [Pentobarbital], -0.683. The same measure for `CC(=O)OCC1=C(C(=O)O)N2C(=O)[C@@H](N)[C@H]2SC1` [Cephalosporanic acid, 7-amino]: -0.605. Take `Cc1cccc(C)c1NC1=NCCCS1` [Xylazine]: the “LBPA endosome anti-LBPA integrated intensity (z-score)” value was -0.493.

With `CC(C)(N)Cc1ccccc1` [Phentermine hydrochloride], the “LBPA endosome anti-LBPA integrated intensity (z-score)” value was -0.333. Turning to `CN(C)C(=O)Oc1cc(OC(=O)N(C)C)cc(C(O)CNC(C)(C)C)c1` (stereo not given) [Bambuterol hydrochloride], the “LBPA endosome anti-LBPA integrated intensity (z-score)” value is -0.585. The same measure for `CN1C[C@H](C(=O)N[C@]2(C)O[C@@]3(O)[C@@H]4CCCN4C(=O)[C@H](Cc4ccccc4)N3C2=O)C[C@@H]2c3cccc4[nH]cc(c34)C[C@H]21` [Dihydroergotamine tartrate]: 2.74; for `CCCC(C)(COC(N)=O)COC(=O)NC(C)C` (stereo not given) [Carisoprodol]: -0.659. The result for `O=C(CCCN1CCC2(CC1)C(=O)NCN2c1ccccc1)c1ccc(F)cc1` [Spiperone] reads 1.39; that for `CCC1(c2cccc(O)c2)CCCCN(C)C1` (stereo not given) [Meptazinol hydrochloride], -0.527; that for `CN1[C@@H]2CC[C@H]1C[C@@H](OC1c3ccccc3CCc3ccccc31)C2` [Deptropine citrate], 3.21. With `CC(C)CC(N(C)C)C1(c2ccc(Cl)cc2)CCC1` (stereo not given) [Sibutramine HCl], the “LBPA endosome anti-LBPA integrated intensity (z-score)” value is -0.608.

`C[C@]12COC(=O)C[C@@H]1CC[C@@H]1[C@@H]2CC[C@@]2(C)[C@H]1CC[C@]2(C)O` [Oxandrolone]: the “LBPA endosome anti-LBPA integrated intensity (z-score)” value is -0.386. As to `COc1ccc2c(c1)[C@]13CCCC[C@@H]1[C@H](C2)N(C)CC3` [Dextromethorphan hydrobromide monohydrate], the “LBPA endosome anti-LBPA integrated intensity (z-score)” value was -0.375. For the molecule `CCC(=O)O[C@H]1CC[C@H]2[C@@H]3CCC4=CC(=O)CC[C@]4(C)[C@H]3CC[C@]12C` [Testosterone propionate], the “LBPA endosome anti-LBPA integrated intensity (z-score)” value is -0.618.

For `C[C@]12CC[C@@H](O)C[C@@H]1CC[C@@H]1[C@@H]2CC[C@]2(C)C(=O)CC[C@@H]12` [Androsterone], the “LBPA endosome anti-LBPA integrated intensity (z-score)” value is -0.387. The result for `COc1cc2c(cc1OC)C(C)NCC2` (stereo not given) reads -0.47. The result for `C[C@]12C[C@H]3S[C@H]3C[C@@H]1CC[C@@H]1[C@@H]2CC[C@]2(C)[C@@H](O)CC[C@@H]12` [Epitiostanol] reads -0.387; that for `C1CCc2nnnn2CC1` [Pentylenetetrazole], -0.641. The same measure for `NCCCNCCSP(=O)(O)O` [Amifostine]: -0.621; for `CCC1(c2ccc(N)cc2)CCC(=O)NC1=O` (stereo not given) [Glutethimide, para-amino]: -0.66. Take `CCNCC(O)c1cccc(O)c1` (stereo not given) [Etilefrine hydrochloride]: the “LBPA endosome anti-LBPA integrated intensity (z-score)” value is -0.181. The same measure for `CCN(CC)C(C)C(=O)c1ccccc1` (stereo not given) [Amfepramone hydrochloride]: -0.552; for `CN1CCN(C(=O)OC2c3nccnc3C(=O)N2c2ccc(Cl)cn2)CC1` (stereo not given) [Zopiclone]: -0.313; for `CC(O)(CS(=O)(=O)c1ccc(F)cc1)C(=O)Nc1ccc(C#N)c(C(F)(F)F)c1` (stereo not given) [Bicalutamide]: -0.376. Turning to `CC(=O)O[C@H]1CC[C@@]2(C)C(=CC[C@@H]3[C@@H]2CC[C@]2(C)C(=O)CC[C@@H]32)C1` [Dehydroisoandosterone 3-acetate], the “LBPA endosome anti-LBPA integrated intensity (z-score)” value is -0.242.

`C[C@H](N)[C@H](O)c1ccc(O)c(O)c1` [Levonordefrin]: the “LBPA endosome anti-LBPA integrated intensity (z-score)” value was -0.29. Turning to `C=C1[C@@H]2CC[C@H]3[C@]4(C)C[C@H](O[C@@H]5O[C@H](CO)[C@@H](OS(=O)(=O)O)[C@H](OS(=O)(=O)O)[C@H]5OC(=O)CC(C)C)C[C@@H](C(=O)O)[C@H]4CC[C@]3(C2)[C@@H]1O` [Atractyloside potassium salt], the “LBPA endosome anti-LBPA integrated intensity (z-score)” value is -0.439. On to `O=c1c2ccccc2[se]n1-c1ccccc1` [Ebselen], for which the “LBPA endosome anti-LBPA integrated intensity (z-score)” value is -0.435. The result for `CCC1=C[C@H]2CN3CCc4c([nH]c5ccccc45)[C@](C(=O)OC)(C2)[C@H]13` [Catharanthine] reads 0.776. The result for `CC(=O)OCC(=O)[C@H]1CC[C@H]2[C@@H]3CC[C@H]4C[C@H](O)CC[C@]4(C)[C@H]3C(=O)C[C@]12C` [Alfadolone acetate] reads 0.719; that for `CN[C@@H]1[C@@H](O)[C@@H](O[C@@H]2[C@@H](O)[C@H](O[C@H]3O[C@H](CN)CC[C@H]3N)[C@@H](N)C[C@H]2N)OC[C@]1(C)O.CN[C@@H]1[C@@H](O)[C@@H](O[C@@H]2[C@@H](O)[C@H](O[C@H]3O[C@H]([C@@H](C)N)CC[C@H]3N)[C@@H](N)C[C@H]2N)OC[C@]1(C)O.CN[C@@H]1[C@@H](O)[C@@H](O[C@@H]2[C@@H](O)[C@H](O[C@H]3O[C@H]([C@@H](C)NC)CC[C@H]3N)[C@@H](N)C[C@H]2N)OC[C@]1(C)O` [Gentamicine sulfate], -0.58.

Consider `O=[N+]([O-])O[C@H]1CO[C@H]2[C@@H]1OC[C@H]2O[N+](=O)[O-]` [Isosorbide dinitrate], for which the “LBPA endosome anti-LBPA integrated intensity (z-score)” value is -0.547.
